In all, about 48,000 compounds went through this assay and about 13,000 (27%) showed an effect of 50% or more. The list shows a part of the results.

The test system of this assay is Wolbachia pipientis. The assay can be described thus: Anti-Wolbachia Cell-Based Screen. The class given is functional. The arrangement: scale not given: in the data most compounds retested in dose-response had high values. The settings on record: 5 µM.
In the case of `COc1cccc(CNC(C)c2ccc(-n3ccnc3)cc2)c1O` (stereo not given), the “Percent Effect” value is reported as 3.228%.

As to `Cc1ccc(S(=O)(=O)NCC2CNCCOC2)cc1Cl` (stereo not given), the “Percent Effect” value is -1.884%.

As for `Cc1noc(C)c1CN1CCOCC12CCN(c1ncccn1)CC2.O=C(O)C(F)(F)F`, the “Percent Effect” value is listed as 113.5%.

In the case of `O=C(O)CC(O)(CC(=O)O)C(=O)O.c1cncc(-c2nccc(CN3CCCC3)n2)c1`, the “Percent Effect” value is -12.77%.

In the case of `Cc1cc(C)c2nc(CN3CCC(CN)C3)cc(O)c2c1` (stereo not given), the “Percent Effect” value is given as -17.01%.

Take `CN(C)c1cc(CNC(=O)Nc2nnc(C3CC3)s2)ccn1`: the “Percent Effect” value came out at 137.2%.

For `Cc1n[nH]c(C2CN(C(=O)c3ccc(Cl)o3)CCO2)n1` (stereo not given), the “Percent Effect” value is -21.06%.

`Cc1cc(-c2cnn(CCNC(=O)CCn3cccn3)c2C2CC2)on1`: the “Percent Effect” value is recorded as 139.3%.

For the compound `COc1cccc(-c2n[nH]cc2-c2nc(CC3CCN(C)CC3)no2)c1`, the “Percent Effect” value is -18.5%.

Regarding `CC1=Nc2c(c(=O)[nH]n2C2CCCCC2)C(c2ccc(C(=O)O)cc2)S1` (stereo not given), the “Percent Effect” value was determined as 110.1%.

Consider `CC(C)N1C(=O)CC(NC(=O)c2cc(Cl)sc2Cl)C1=O` (stereo not given), for which the “Percent Effect” value came to -12.95%.

On to `CCOC(=O)C(C)Nc1ccc(CCN2CCOCC2)cc1` (stereo not given), for which the “Percent Effect” value is 97.92%.

For `CN(C(=O)CSc1ncc[nH]1)C1CC1`, the “Percent Effect” value is recorded as 109.9%.

As to `Cc1ncc(CN(C)CC(O)c2ccc(OC(F)(F)F)cc2)s1` (stereo not given), the “Percent Effect” value was -20.59%.

`NC(c1ccc(F)cc1)c1cccs1` (stereo not given): the “Percent Effect” value was 14.08%.

Regarding `COCCCN(C)c1nc(-c2ccncc2)nc2c1CCN(C(C)=O)C2`, the “Percent Effect” value was 7.228%.

Regarding `CN(C)S(=O)(=O)N1CC[C@]2(O)CCN(c3nccs3)C[C@@H]2C1`, the “Percent Effect” value is -7.348%.

For the compound `O=C(NCCNc1ccc(C(F)(F)F)cn1)c1ccc(Cl)cc1F`, the “Percent Effect” value is recorded as 105.2%.

Consider `Cc1cc(C(=O)NC2CCN(c3ncccc3C#N)CC2)on1`, for which the “Percent Effect” value is listed as 2.44%.

As to `CCCN1CCC(Cc2noc(-c3[nH]cnc3C)n2)CC1`, the “Percent Effect” value turned out to be 95.32%.

On to `Cc1ccc(-c2cc(N)c(=O)n(C(C)C(=O)NC(C)C)n2)o1` (stereo not given), for which the “Percent Effect” value worked out at 115.3%.

For the compound `COC(=O)c1ccc(N2CCN(CCC(=O)NC(N)=O)C(C)C2)cc1` (stereo not given), the “Percent Effect” value is 4.115%.

On to `c1ccc(-c2cc(CC3(NCc4ncc[nH]4)COC3)no2)cc1`, for which the “Percent Effect” value was -5.291%.

As for `O=C(NCC1CC1)[C@@H]1CCO[C@@H]2CCN(c3ncccn3)C[C@@H]21.O=C(O)C(F)(F)F`, the “Percent Effect” value is listed as -3.49%.

`CC(NC(=O)NC1CCN(Cc2ccccc2)CC1)c1nncn1C` (stereo not given): the “Percent Effect” value was -0.6608%.

With `Cc1ccc(CN2CCOCC2)cc1NC(=O)c1ccsc1`, the “Percent Effect” value was -4.906%.

Take `Cc1ccc(SCC(=O)NS(=O)(=O)c2ccc3c(c2)OCCO3)cc1`: the “Percent Effect” value is -12.07%.

For the compound `CCCS(=O)(=O)N1Cc2ccnn2CC(c2nc(C)no2)C1.O=C(O)C(F)(F)F` (stereo not given), the “Percent Effect” value is given as -10.4%.

For `CN(C(=O)CC1=CCCCC1)C1CCCN(CCc2ccccc2)C1` (stereo not given), the “Percent Effect” value is 7.677%.

`NC(=O)c1cnc(NC2CC2)nc1CCNC(=O)CC1CCCC1`: the “Percent Effect” value came to 144.1%.

Take `Cc1ncc(CN)c(-c2cn(C)c3ccccc23)n1`: the “Percent Effect” value is reported as 142.3%.

Take `CCc1nccn1-c1cncc(C2CCCN2Cc2ccc(F)cc2)n1` (stereo not given): the “Percent Effect” value is on record as -3.137%.

Regarding `COc1cc(OC)c(-c2nc3c([nH]2)c(C2CC2)nn3C)cc1OC`, the “Percent Effect” value is recorded as 11.95%.

`FC(F)(F)Cn1ccnc1CN1CCOC(Cn2cccn2)C1` (stereo not given): the “Percent Effect” value was -0.9498%.

In the case of `CC(C)(C)Oc1ccccc1CNC(=O)C1CCCOC1` (stereo not given), the “Percent Effect” value is on record as -47.48%.

With `Cc1nc(O)cc(CCNC(=O)CN2CCCCCC2)n1`, the “Percent Effect” value turned out to be -0.8715%.

For `CN(Cc1ccsc1)C(=O)CN1CCCC1Cn1cccn1` (stereo not given), the “Percent Effect” value worked out at -10.05%.

Take `CCN(CC)Cc1cc(C(=O)N2CC[C@@]3(O)CCCC[C@H]3C2)c(C)o1`: the “Percent Effect” value was -6.043%.

With `Cc1ccc(Oc2ncccc2C(=O)O)c(C)c1`, the “Percent Effect” value came to 113.8%.

As for `Cc1nc(CN2CCCC(N(C)Cc3c(C)noc3C)C2)no1` (stereo not given), the “Percent Effect” value is recorded as 5.065%.

Take `O=C(Cn1cnc(-c2cccs2)cc1=O)Nc1cccnc1`: the “Percent Effect” value was 14.09%.

Take `Cc1nn(C)c(N2CCOCC2)c1CNCc1ccc(Cl)s1`: the “Percent Effect” value was determined as 2.748%.

`COc1cccc(NC(=O)CN(C(C)C)C2CC2)c1`: the “Percent Effect” value is given as 1.237%.

Regarding `CC(=O)Nc1c(C)noc1/C=C\c1ccc(S(=O)(=O)N2CCCC2)cc1`, the “Percent Effect” value was 101.8%.

Consider `CCN(C)C[C@@H]1CN(Cc2cnc3c(S(C)(=O)=O)cnn3c2)C[C@@H]1CO`, for which the “Percent Effect” value is -15.72%.

As to `Cn1ccc2cc(CC3COCCN(C(=O)c4cccnc4)C3)ccc21` (stereo not given), the “Percent Effect” value was found to be 69.9%.

On to `COCCN1CCC(NCc2c(C(C)C)nn(C)c2N(C)C)CC1`, for which the “Percent Effect” value is given as -4.673%.

With `COCCN(Cc1noc(-c2ccc(OC)cc2)n1)C1CC1`, the “Percent Effect” value was 20.29%.

Take `COC(=O)c1ccc2ccn(CC3COCCO3)c(=O)c2c1` (stereo not given): the “Percent Effect” value is -29.12%.

Regarding `Cc1ccc(CNC(=O)NCC(=O)N2CCCC2)c(N2CCCC2)c1`, the “Percent Effect” value is reported as -13.16%.

Consider `CCN(CC1CN(Cc2ncc(C)o2)CCO1)c1cccnn1` (stereo not given), for which the “Percent Effect” value is recorded as 0.3637%.

For the compound `CCCc1nnc(N2CCN(Cc3ccccc3OC)CC2)o1`, the “Percent Effect” value stood at 96.58%.

On to `Cc1cccc(C(=O)N2CCC3(CC(C(=O)N(C)C(C)C)=NO3)C2)c1` (stereo not given), for which the “Percent Effect” value is 115.7%.

Consider `COC(=O)NCc1cc2n(n1)CCCN(C(C)=O)C2`, for which the “Percent Effect” value turned out to be 17.7%.

As for `CCc1nccn1CC(=O)N1CCN(C2CCc3ccccc3C2)CC1` (stereo not given), the “Percent Effect” value is reported as -21%.

With `CCNC(=O)N(C)CCCc1n[nH]c(N)c1C#N`, the “Percent Effect” value turned out to be -6.653%.

As for `Cc1nccc(-c2cccc(NCC(=O)N3CCNC3=O)c2)n1`, the “Percent Effect” value is listed as 6.599%.

Consider `Cc1cc(-n2cncn2)ccc1C(=O)Nc1ccc(N2CCCC2)cn1`, for which the “Percent Effect” value turned out to be -10.21%.

Consider `CC(C)[C@@H]1CN(C(=O)C2(c3ccccc3)CC2)C[C@H]1C(=O)O`, for which the “Percent Effect” value is reported as 6.034%.

Consider `CC(NCc1nnc2n1CCCC2)c1nc(C(C)(C)C)no1` (stereo not given), for which the “Percent Effect” value amounted to 3.435%.

With `Cn1ccnc1C(O)(CCNCc1ccc(Cl)o1)C(F)(F)F` (stereo not given), the “Percent Effect” value is listed as -7.652%.

For the compound `Cc1cccc(CNC(=O)Nc2ccc3c(c2)CCCC(=O)N3)c1`, the “Percent Effect” value is on record as -8.181%.

`O=C1NCc2ccccc2CC12CCCN(CCCc1ccccc1)C2` (stereo not given): the “Percent Effect” value came out at 107.4%.

`O=C1N(c2ccccc2)Cc2n[nH]c(=O)n21`: the “Percent Effect” value was -1.221%.

On to `O=C(Nc1ncn(CC(=O)N2CCCCCC2)n1)C1CCCO1` (stereo not given), for which the “Percent Effect” value is -2.557%.

For `Cc1ncsc1CCC(=O)NC1CCN(c2ccc(Cl)nn2)CC1`, the “Percent Effect” value is recorded as -3.367%.

Take `Cc1ncsc1C(=O)N1CCCC(c2cc(C(F)F)n3ncnc3n2)C1` (stereo not given): the “Percent Effect” value was 110.2%.

Consider `CS(=O)(=O)CCOCCNc1ccc(C#N)cc1F`, for which the “Percent Effect” value turned out to be -9.887%.

Turning to `Cc1nc(NC2CCCCC2)cc(C2CCCNC2)n1.Cl` (stereo not given), the “Percent Effect” value is on record as 84.03%.

For the compound `CCc1cccc2cc(CNCCOC)c(=O)[nH]c12`, the “Percent Effect” value was determined as 77.28%.

Consider `CCn1cc(NC(=O)C2CCN(CC(=O)NC3CCCC3)CC2)cn1`, for which the “Percent Effect” value is given as 91.7%.

In the case of `CC(C)N(C)Cc1cnc2n1CCN(Cc1ccsc1)C2.O=C(O)C(F)(F)F.O=C(O)C(F)(F)F`, the “Percent Effect” value is listed as 107.2%.

With `O=C1C(NCc2nnc3n2CCCC3)CCN1c1ccccc1` (stereo not given), the “Percent Effect” value is recorded as 4.078%.

For the compound `COCC(=O)N1CCC2(CC1)NC(=O)c1ccccc12.Cl`, the “Percent Effect” value worked out at -6.733%.

As for `CCN(CC)CCn1cc(NC(=O)CNc2ccccc2OC)cn1`, the “Percent Effect” value is given as 1.772%.

With `Cc1cc(CCC2CN(CC3(O)CCCCC3)CCO2)ncn1` (stereo not given), the “Percent Effect” value is 116.4%.

With `Cc1cnn(CC2CCCN2CCCc2nc3ccccc3o2)c1` (stereo not given), the “Percent Effect” value is on record as 11.07%.

Consider `CN(C)c1ccc(CNC2(c3ccc(F)cc3)CCOCC2)cc1F`, for which the “Percent Effect” value is recorded as -20.17%.

Consider `CCC(CC)C(=O)NCCC(=O)N1CCN(c2ccccn2)CC1`, for which the “Percent Effect” value amounted to 117%.

`O=C1OCCN1Cc1cc(C(F)(F)F)ccc1F`: the “Percent Effect” value stood at -10.76%.

For `O=C(O)C(F)(F)F.O=C(O)C(F)(F)F.O=C(c1ccccn1)N1Cc2nccn2CC(CN2CCOCC2)C1` (stereo not given), the “Percent Effect” value is -3.585%.

As to `Cc1ccccc1CSc1nc(N)cc(N2CCOC(C(N)=O)C2)n1` (stereo not given), the “Percent Effect” value is reported as 17.62%.

Consider `O=C(NCC(F)(F)F)C(c1cccnc1)N1CCOCC1` (stereo not given), for which the “Percent Effect” value worked out at -10.65%.

On to `CC(C)C(=O)NC1CCCN(C(=O)c2ccc(O)c(Cl)c2)C1` (stereo not given), for which the “Percent Effect” value is reported as 88.73%.

Take `CCc1cc(N[C@H]2CCC[C@H]2O)n2nccc2n1`: the “Percent Effect” value amounted to -17.41%.

As to `Cc1cc(Cl)c2c(c1)C1(NC(=O)c3cccnc3N1)C(=O)N2` (stereo not given), the “Percent Effect” value is recorded as -1.916%.

Regarding `Cc1occc1C(=O)NCC(=O)N(C)CCCOc1ccc(F)cc1`, the “Percent Effect” value was determined as -0.7534%.

With `O=C(NCCN1CCCC1)c1nc2c(o1)CN(c1ncccn1)C2`, the “Percent Effect” value is -7.93%.

With `O=C(O)C(F)(F)F.O=C(c1ccco1)N1CC[C@H]2[C@H]1CC(=O)N2c1cccnc1`, the “Percent Effect” value came out at -20.41%.

On to `Cn1c(NCC(O)c2ccc(F)cc2F)c(C#N)c(=O)n(C)c1=O` (stereo not given), for which the “Percent Effect” value is reported as -7.398%.

The values are drawn from ChEMBL document CHEMBL3988442, “University of Dundee, Small-Polar-MMV Screening Library” (2021).
